Measurements from PubChem BioAssay AID2314 (National Center for Advancing Translational Sciences (NCATS), 2010).
“And” between values parts separate entries of the source, which are not always exact repeats. Equal values may be shown once. About 37,000 (12%) of roughly 300,000 compounds were called active. The list comes from a sample in which actives are over-represented; it also holds similar structures and randomly drawn compounds. A number with no mark means an inactive call. No stated cut-off is given here; in the data, active means max response mostly above about 13% (no sharp cut-off); inactive means mostly below about 14%.

test: Cycloheximide Counterscreen for Small Molecule Inhibitors of Shiga Toxin; conditions: cell reporter, cycloheximide protein synthesis inhibition counterscreen; stronger effect = higher value; further: read at 38.3 µM for the half of the compounds with a filed dose; 0% is about no effect

SMILES	max response
Cc1ccc(C(=O)O/N=C(\N)c2ccccn2)cc1Cl	13.6%
Clc1cccc(Cl)c1Cn1nnc(-c2cccs2)n1	1.15%
COc1ccc(CNC(=O)C(c2ccc(O)cc2)N(Cc2ccco2)C(=O)c2snc(C(N)=O)c2N)cc1 (stereo not drawn)	2.14%
COc1ccc2c(c1)C(SCC(=O)NCc1ccccc1)CC(C)(C)O2 (stereo not drawn)	-3.58%
O=c1o[nH]c(-c2ccccc2)c1N=Nc1c(F)cccc1Cl	6.23%
COc1cccc(CC2(CO)CCCN(CC3=Cc4cc(OC)ccc4OC3)C2)c1 (stereo not drawn)	-0.657%
COc1cc(NC(=O)C2=C(C)OCCS2)c(Cl)cc1C(=O)NCCN1CCN(C)CC1	-6.54%
Cc1cccc(NC(=O)CN2CCCN(S(=O)(=O)c3ccc(Br)s3)CC2)c1	19.9%
O=C(C1CC(=O)N(C2CCCCC2)C1)N1CCN(c2ccccc2)CC1 (stereo not drawn)	-1.46%
COc1ccc(NC(=O)C2CCC(CNS(=O)(=O)c3csc(C(N)=O)c3)CC2)cc1OC (stereo not drawn)	-7.21%
O=C(CSCc1cccs1)N1CCCC1	31.1% (active)
COc1ccc(-c2cc3n(n2)CCc2nc4ccccc4n2-3)cc1	9.75% (active)
O=[N+]([O-])c1ccc(NC(=S)N2CCN(c3ccccn3)CC2)cc1	-3.35%
NC(=O)CSc1nnc(NC(=O)c2ccc(Br)o2)s1	27.9%
Cc1cccc(NC(=O)c2cccc(C(=O)Nc3cccc(C)c3C)n2)c1C	-2.9%
CC(C)CC(=O)Nc1nnc(S(=O)(=O)N(C)c2ccc(Cl)cc2)s1	-2.39%
CCCc1nnc(SCC(=O)N2C(C)CCCC2C)n1CC (stereo not drawn)	7.27%
Cc1nonc1NC(=O)c1ccccc1Br	6.09%
CCOc1ccc(S(=O)(=O)NCCCn2ccnc2)cc1NC(C)=O	-3.29%
CCN1C(=O)/C(=C2/Sc3ccccc3N2CCCS(=O)(=O)O)SC1=S	-1.1% and 2.76%
CCOC(=O)c1ccc(NC(=O)c2cccnc2)cc1	38.1% (active)
S=C(NNC(=S)NC1CC2C=CC1C2)NC1CC2C=CC1C2 (stereo not drawn)	9.74%
CC(C)(C)C(=O)/C(C#N)=C/c1ccc(O)cc1	8.63%
O=c1c2cc(-c3ccccc3)sc2nc2n1N=C(c1cccs1)CS2	57% (active)

SMILES	max response
COc1cc2ccccc2cc1C(=O)Nc1nc(C)c(C(C)=O)s1	33.8% (active)
Cc1scc(C(=O)NNC(=S)NCC(C)C)c1C	-0.894%
COC(=O)Cc1cnc(NC(=O)CSc2nc(C(C)C)cc(=O)[nH]2)s1	-1.1%
COc1cc(C(=O)N2C(=O)c3cccc(N)c3C2=O)cc(OC)c1OC	2.15%
COC(=O)c1sccc1NC(=O)COc1ccc(Cl)cc1	18% (active)
CCOC(=O)CSc1nnc(CNc2nc(-c3ccccc3)cs2)n1C	-0.673%
O=C(C(NS(=O)(=O)c1cccc2nsnc12)c1ccccc1)N1CCN(c2ccccc2)CC1 (stereo not drawn)	4.26%
COc1ccc(Oc2coc3cc(OC(=O)c4cncc(Br)c4)ccc3c2=O)cc1	5.74%
CC(C)(C)c1ccc(NC(=O)NCc2ccco2)cc1	47.3% (active)
COc1ccc(C(=O)N2CCCCC2C(=O)Nc2ccc(-n3nc(C)cc3C)cc2)o1 (stereo not drawn)	-1.42%
O=C(c1c(F)cccc1F)N1CCN(c2ncc(Br)cn2)CC1	-1.54%
Cc1nn(Cc2ccccc2Cl)c(Cl)c1C(=O)OC(C(=O)NC(N)=O)C(C)C (stereo not drawn)	-4.81%
O=C(NNc1ncnc2c1cnn2-c1ccccc1)c1ccco1	9.27%
CN(CCO)c1ccc(/C=N/Nc2nncc3ccccc23)cc1	26.2% (active)
CCC(=O)Oc1cccc(C(=O)Nc2ccc(-c3nnc(-c4ccco4)o3)cc2)c1	35.2% (active)
CCOC(=O)c1csc(CCNC(=O)c2oc3c(Cl)cc(C)cc3c2C)n1	29.8% (active)
COc1ccc(N2CCN(C(=O)Cn3cnc4sc(C)c(S(=O)(=O)N5CCOCC5)c4c3=O)CC2)cc1	-2.13%
CCc1ccccc1NC(=O)[C@@H]1CCC(=O)N1C1OC(=O)c2c1ccc(OC)c2OC (stereo partly drawn)	-2.07%
CC1CCN(C(=S)c2ccc(-c3ccc(Cl)cc3Cl)o2)CC1	8.41%
COCCCN1C(=O)c2ccc(C(=O)OCC(=O)NCc3ccccc3OC)cc2C1=O	-6.08%
CCC(=O)Nc1cccc(NC(=O)CSc2nnnn2C2CCCC2)c1	3.23%
CN(C(=O)CSc1nnc(-c2c[nH]c3ccccc23)o1)C1CCS(=O)(=O)C1 (stereo not drawn)	1.22%
O=[N+]([O-])c1ccc(N2CCN(c3ccc(F)cc3)CC2)cn1	-1.96%
O=S(=O)(c1cccc(-c2cn3ccccc3n2)c1)N1CCCC1	13.9%
